Measurements taken from PubChem BioAssay (Tox21).
Results filed as inconclusive are left out. Unmarked numbers belong to inactive results. The source made the active and inactive calls. Calls follow the shape of the full dose curve.

assay: qHTS assay to identify small molecule agonists of the AP-1 signaling pathway - cell viability counter screen (AID 1159525); conditions: ME-180 (cervical carcinoma) AP-1-bla cells viability, ATP luminescence, 5 h; series mostly up to 76.8 µM; also: nearly all actives have a fitted effect of over 55% in size
Excerpt: National Center for Advancing Translational Sciences [NCATS]
NIH Chemical Genomics Center [NCGC]
U.S. Environmental Protection Agency [EPA]
National Institutes of Environmental Health Sciences [NIEHS]
National Toxicology Program [NTP]
U.S. Food and Drug Administration [FDA]
Activator protein-1 (AP-1), a transcription factor, plays an important role in tumor genesis by regulating genes involved in cell proliferation, differentiation, apoptosis, and angiogenesis. AP-1 activity is induced by a complex network of signaling pathways that involves extracellular signals, such as growth factors. The AP-1 protein complex formed from c-Fos and c-Jun binding to the AP-1 response element results in transcriptional activation of genes containing such elements within their promoter.
Low molecular weight molecules have been discovered and developed to modulate various components of these signaling pathways, for example, MAP kinase inhibitors. However, many points of pathway modulation remain untested due to the lack of chemical probes making this signaling locus of general interest.
Using a beta-lactamase reporter-gene under control of the AP-1 response element, a cell-based assay [CellSensor(TM) AP-1-bla ME-180 developed by Invitrogen Corp.] was used to measure EGF-induced signaling. The Tox21 10K library compounds were measured for their ability to positively modulate the action of EC50 EGF on reporter gene activity. Compounds were screened in a 15-pt titration series in 1536-well format. The cytotoxicity of the Tox21 compound library against this cell line was tested in parallel by measuring the intra cellular ATP content in the same wells.
Tox21 Assay Protocol Summary:
2500 cells/5uL in Opti-MEM medium containing 0.5% dialyzed FBS, 0.1 mM NEAA, 1 mM sodium pyruvate and 10 mM HEPES was dispensed into 1536-well black wall/clear bottom plates using a Multidrop dispenser and cells were cultured at 37 degrees Celsius overnight. Next day 23 nL of compounds dissolved in DMSO, positive controls or DMSO were delivered to each well using a pin tool. The plates were incubated at 37 degrees Celsius for 5 hours. 1 uL of LiveBLAzerTM B/G FRET substrate (Solution A+B+C+D) was added to each well using a Flying Reagent Dispenser. After incubated at room temperature for 2.5 hours the plates were measured on an EnVision plate reader at Excitation 405nm, Emission1=460nm and Emission 2=530nm. The %Activity was determined from the ratio of 460nm/530nm.
After the plates were read for Beta-Lactamase assay on Envision; 3 ul Cell Titer Glo (Promega) was added to measure the cytotoxicity and the plates were then incubated at RT in dark for 30 min. The luminescence was read on ViewLux (Perkin Elmer, Shelton, CT) using 6 sec exposure. ViewLux data was expressed as relative luminescence units.
For primary data analysis, raw plate reads for each titration point were first normalized relative to […] EGF control (100%) and DMSO only wells (basal, 0%).
For primary data analysis for viability assay, raw plate reads for each titration point were first normalized Tetra n-octyl ammonium bromide control (-100%) and DMSO (control, 100%).

| SMILES | outcome | viability change, negative = cytotoxic |
| --- | --- | --- |
| CCCO[Si](OCCC)(OCCC)OCCC | inactive | – |
| FB(F)F | inactive | – |
| CCCCCCC1CCC(=O)O1 (stereo not given) | inactive | – |
| Cc1ncc([C@@H](CCCCCCc2ccc3c(n2)NCCC3)CC(=O)O)cn1 | inactive | – |
| COc1cc(-c2ccc(=O)[nH]n2)ccc1OC(F)F | inactive | – |
| C=C(C)C(=O)OCC(O)CO (stereo not given) | inactive | – |
| CCOCC(C)O (stereo not given) | inactive | – |
| C=CCCCCCCCCC(=O)OCC | inactive | – |
| CCN[C@@H]1C[C@H](N)[C@@H](OC2OC(CN)=CCC2N)[C@H](O)[C@H]1O[C@H]1OC[C@](C)(O)[C@H](NC)[C@H]1O (stereo not given in full) | – | 0.839% [at 0.29 µM] |
| C[N+]1(C)CCCC(OC(=O)C(O)(c2ccccc2)c2ccccc2)C1 (stereo not given) | inactive | – |
| C[C@H]1[C@H](NC(=O)/C(=N/OC(C)(C)C(=O)O)c2csc(N)n2)C(=O)N1S(=O)(=O)O (stereo in doubt) | inactive | – |
| Nc1ccncc1N | inactive | – |
| CCCc1nn(C)c2c(=O)[nH]c(-c3cc(S(=O)(=O)N4CCN(C)CC4)ccc3OCC)nc12 | inactive | – |
| CCN1C=CN(C)C1C (stereo not given) | inactive | – |
| C[N+]12CCC(CC1)C(OC(=O)C(O)(c1ccccc1)c1ccccc1)C2 (stereo not given) | inactive | – |
| CCCCCCCCN1CCCC1=O | inactive | – |
| CC(C)CC(C)(N)C#N (stereo not given) | inactive | – |
| CC(C)(C)C(=O)c1ccccc1 | inactive | – |
| CCC(C)(CCCC(C)C)OC(C)=O (stereo not given) | inactive | – |
| O=[N+]([O-])c1ccc(/C=N\O)o1 | inactive | – |

| SMILES | outcome | viability change, negative = cytotoxic |
| --- | --- | --- |
| COc1cc(C(=O)OC(COCCC(C)C)CN2CCOCC2)cc(OC)c1OC (stereo not given) | inactive | – |
| C[C@H]1C[C@H]2[C@@H]3CCC4=CC(=O)C=C[C@]4(C)[C@H]3C(=O)C[C@]2(C)[C@@]1(O)C(=O)CO | inactive | – |
| Cc1ccc(C(=O)c2ccc(CC(=O)O)n2C)cc1 | inactive | – |
| CCOC(=O)CCC(=O)OCC | inactive | – |
| O=C(O)c1cc(C(=O)O)cc(C(=O)O)c1 | inactive | – |
| NC(=O)NC1N=C([O][Al])NC1=O (stereo not given) | inactive | – |
| O=C(O)CCSCCC(=O)O | inactive | – |
| O=Cc1cccc(Br)c1 | inactive | – |
| COc1cccc(OC)c1C(=O)N[C@@H]1C(=O)N2[C@@H]1SC(C)(C)[C@@H]2C(=O)O | inactive | – |
| COc1cc(C(=O)NCc2ccc(OCCN(C)C)cc2)cc(OC)c1OC | inactive | – |
| CC(CO)(CO)[N+](=O)[O-] | inactive | – |
| CC(=O)c1ccccc1[N+](=O)[O-] | inactive | – |
| CC(C)(C#N)Nc1nc(Cl)nc(NC2CC2)n1 | inactive | – |
| CC(C)[C@H]1CC[C@@H](C)CC1=O | inactive | – |
| COC(=O)Nc1ccc(Cl)c(Cl)c1 | inactive | – |
| C=CCCC(=O)O | inactive | – |
| OCCc1ccccn1 | inactive | – |
| CCOc1ccc2nc(S(N)(=O)=O)sc2c1 | inactive | – |
| O=CN(CCO)CCO | inactive | – |
| c1ccc(Cc2ccccc2)cc1 | inactive | – |
